Test results taken from the supplement of paper PMC10981050.
Several values for one entry are separate records, joined by “and”; a condition that tells them apart may be missing. Equal values may be shown once. Where a name gives a salt, the structure may show the parent alone.

Assays:
Experiment in all cases: cell viability relative to vehicle control; higher = less cytotoxic
Conditions in all cases: 10 µM
[1] = system: K562
Procedure, shortened: (§1)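 Mutant clones made by CRISPR editing and their isogenic wild-type counterparts, from four leukaemia lines, were exposed to a single 10 µM dose of each library compound for 48 h. The supernatant was then removed and CellTiter-Glo luminescence was read. Viability was reported as percent of the on-plate vehicle control.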

[2] = system: MARIMO
Procedure, shortened: as §1

[3] = system: MOLM14
Procedure, shortened: as §1

[4] = system: OCI-AML2
Procedure, shortened: as §1

Row | SMILES | cell viability ([1]; SRSF2 genotype: SRSF2 P95H/wt) | cell viability ([1]; SRSF2 genotype: SRSF2 wt/wt) | cell viability ([2]; SRSF2 genotype: SRSF2 P95H/wt) | cell viability ([2]; SRSF2 genotype: SRSF2 wt/wt) | cell viability ([3]; SRSF2 genotype: SRSF2 P95H/wt) | cell viability ([3]; SRSF2 genotype: SRSF2 wt/wt) | cell viability ([4]; SRSF2 genotype: P95H/wt) | cell viability ([4]; SRSF2 genotype: wt/wt)
1 | COc1cc(O)c2c(c1)C(=O)c1cc(C)cc(O)c1C2=O [Rheochrysidin (Physcione)] | 96.9% and 101% | 95.5% | 98.4% | 111% | 102% | 103% | 92.5% | 102%
2 | CCOC(=O)[C@H](CCc1ccccc1)N[C@@H](C)C(=O)N1C(=O)N(C)C[C@H]1C(=O)O [Imidapril HCl] | 93.9% and 85.6% | 90.9% | 84.9% | 94.4% | 95.1% | 95.2% | 108% | 87.7%
3 | CCc1cc(/C(C)=N/OCc2ccc(C3CCCCC3)c(C(F)(F)F)c2)ccc1CN1CC(C(=O)O)C1 [BAF312 (Siponimod)] | 86.8% and 89.2% | 87% | 79.3% | 67.2% | 66.5% | 66.3% | 48.1% | 49.8%
4 | O=C1CC(c2ccc(O)cc2)Oc2cc(O)ccc21 (stereo not given) [Liquiritigenin] | 99.3% and 104% | 106% | 116% | 93.6% | 99.8% | 104% | 121% | 99.3%
5 | OC[C@H]1O[C@@](CO)(O[C@H]2O[C@H](CO)[C@@H](O)[C@H](O)[C@H]2O)[C@@H](O[C@H]2O[C@H](CO)[C@@H](O)[C@H](O)[C@H]2O)[C@@H]1O [Melezitose] | 107% and 99.6% | 104% | 99% | 111% | 102% | 104% | 96.3% | 114%
6 | Cn1c([N+](=O)[O-])cnc1COC(N)=O [Ronidazole] | 95.1% and 89% | 92.3% | 97.3% | 97.3% | 96% | 99.5% | 90.8% | 102%
7 | Cc1c(C(=O)C=Cc2ccccc2)[n+](=O)c2ccccc2n1[O-] [Quinocetone] | 72.1% and 60% | 74.1% | 62.2% | 63.8% | 56.5% | 62.6% | 62.7% | 68.6%
8 | CC1(C)OCCn2c1nc1c(N3CCOCC3)nc(-c3cnc(N)nc3)nc12 | 47.1% and 53.8% | 55% | 45.7% | 36% | 27.3% | 23.9% | 11.2% | 19.6%
9 | O=c1cc(-c2ccc(O)c(O)c2)oc2c([C@@H]3O[C@H](CO)[C@@H](O)[C@H](O)[C@H]3O)c(O)cc(O)c12 [Orientin] | 104% and 101% | 101% | 100% | 97.3% | 103% | 103% | 98.8% | 100%
10 | CCCCCCCCCC=O [Decyl aldehyde] | 98.7% and 94.8% | 106% | 99.1% | 101% | 102% | 105% | 100% | 111%
11 | O=C1NC(=O)/C(=C/c2ccc(-c3ccc(F)cc3O)o2)S1 | 94.7% and 95.1% | 88.4% | 75.9% | 79.2% | 89.3% | 100% | 62.3% | 59%
12 | CN(C)CC/C=C1/c2ccccc2Sc2ccc(Cl)cc21 [Chlorprothixene] | 80.1% and 80.7% | 87.8% | 78.3% | 76.7% | 66.2% | 82.1% | 66.6% | 68.2%
13 | CC1CCC2(OC1)OC1CC3C4CCC5CC(OC6OC(CO)C(O)C(O)C6OC6OC(CO)C(O)C(O)C6O)CCC5(C)C4CCC3(C)C1C2C (stereo not given) [Timosaponin A3] | 7.72% and 10% | 28.3% | 3.39% | 3.93% | 1.66% | 0.73% | 0.43% | 0.73%
14 | Cc1cnc(C(=O)N[C@H]2CCCCC/C=C\[C@@H]3C[C@@]3(C(=O)NS(=O)(=O)C3CC3)NC(=O)[C@@H]3C[C@@H](Oc4nc5ccccc5c5ccccc45)CN3C2=O)cn1 [Paritaprevir(ABT-450)] | 98.7% and 91.6% | 91.4% | 106% | 119% | 97.8% | 100% | 115% | 114%
15 | Cc1cc(C)nc(NS(=O)(=O)c2ccc(N)cc2)n1 [Sulfamethazine Sodium Salt] | 105% and 99.9% | 102% | 106% | 106% | 100% | 106% | 88.5% | 113%
16 | CNC(=O)c1ccccc1Nc1cc(Nc2ccc(N3CCOCC3)cc2OC)ncc1C(F)(F)F | 77.7% and 90% | 82.8% | 38.6% | 35.2% | 11.4% | 11.4% | 21.3% | 26.5%
17 | COc1ccc2c(Oc3ccc(NC(=O)c4c(C)n(CC(C)(C)O)n(-c5ccccc5)c4=O)nc3)ccnc2c1 | 46% and 69.9% | 50% | 84.8% | 97.3% | 11% | 10.7% | 27.8% | 35.9%
18 | C=CS(=O)(=O)NC1CCN(C(=O)CNc2cc(I)c(Cl)cc2OC)CC1 [K-Ras(G12C) inhibitor 9] | 22.4% and 31% | 82.8% | 36.4% | 81.1% | 60.6% | 84.1% | 22.1% | 30%
19 | C=Cc1c(C)c2cc3nc(cc4[nH]c(cc5nc(cc1[nH]2)C(C)=C5CCC(=O)O)c(CCC(=O)OC)c4C)C1(C)C3=CC=C(C(=O)OC)C1C(=O)OC (stereo not given) [Verteporfin (Visudyne)] | 68.3% and 75.3% | 70.6% | 87.7% | 85.2% | 80.2% | 59.8% | 69.7% | 77.9%
20 | CN1CCN(c2ccc(-c3ccncc3-c3cc(F)c(O)c(F)c3)cc2)CC1 | 94.2% and 97.1% | 95.9% | 80.1% | 85.4% | 66.4% | 88.8% | 99.5% | 91.1%

Row | SMILES | cell viability ([1]; SRSF2 genotype: SRSF2 P95H/wt) | cell viability ([1]; SRSF2 genotype: SRSF2 wt/wt) | cell viability ([2]; SRSF2 genotype: SRSF2 P95H/wt) | cell viability ([2]; SRSF2 genotype: SRSF2 wt/wt) | cell viability ([3]; SRSF2 genotype: SRSF2 P95H/wt) | cell viability ([3]; SRSF2 genotype: SRSF2 wt/wt) | cell viability ([4]; SRSF2 genotype: P95H/wt) | cell viability ([4]; SRSF2 genotype: wt/wt)
21 | O=C(O)CCCc1c[nH]c2ccccc12 [3-Indolebutyric acid (IBA)] | 108% and 96.9% | 96.9% | 100% | 107% | 93.2% | 101% | 97.2% | 106%
22 | Cc1cc(Nc2ncnc3ccc(-c4ccc(CNCCS(C)(=O)=O)o4)cc23)ccc1Oc1ccn2ncnc2c1 [HER2 Inhibitor 1] | 96.3% and 102% | 105% | 107% | 108% | 93% | 101% | 95.7% | 89.6%
23 | Cc1ccc(Nc2cc(N[C@@H]3CCCC[C@@H]3N)nnc2C(N)=O)nc1C | 80.8% and 84.1% | 80.7% | 76.2% | 79% | 18.6% | 18% | 15.1% | 25.2%
24 | CO[C@@H](C)Cn1c(=O)n(C)c2cnc3ccc(-c4cncc(C(C)(C)O)c4)cc3c21 | 34.4% and 40.7% | 35% | 38.5% | 35.8% | 18.6% | 19.2% | 5.3% | 13.6%
25 | COc1ccc(S(=O)(=O)Nc2cc(-c3c(O)ccc4ccccc34)c(O)c3ccccc23)cc1 | 7.52% and 4.96% | 34.5% | 0.33% | 0.36% | 0.32% | 0.34% | 0.37% | 0.35%
26 | O=C(O)CCc1ccc(O)cc1 [Phloretic acid] | 99.4% and 99.9% | 94.6% | 93.9% | 104% | 109% | 103% | 99.2% | 105%
27 | COc1ncnc(NS(=O)(=O)c2ccc(N)cc2)c1OC [Sulfadoxine (Sulphadoxine)] | 103% and 107% | 98.1% | 104% | 105% | 95.4% | 100% | 98.5% | 96.3%
28 | COc1cc2ncnc(Nc3ccc(F)c(Cl)c3)c2cc1O | 92.5% and 95.6% | 102% | 102% | 101% | 81.9% | 101% | 90.2% | 94%
29 | OC[C@H]1O[C@H](OC[C@H]2O[C@H](OC[C@H]3O[C@H](O[C@]4(CO)O[C@H](CO)[C@@H](O)[C@@H]4O)[C@H](O)[C@@H](O)[C@@H]3O)[C@H](O)[C@@H](O)[C@H]2O)[C@H](O)[C@@H](O)[C@H]1O [Stachyose] | 106% and 100% | 99.7% | 102% | 109% | 97.3% | 105% | 94.5% | 93.5%
30 | Cc1nc2n(c(=O)c1CCN1CCC(c3noc4cc(F)ccc34)CC1)CCCC2O (stereo not given) [Paliperidone] | 84.4% and 93.4% | 80.7% | 90.2% | 93.2% | 83.5% | 91.8% | 89% | 91.2%
31 | CCCNC(=O)C1OC1C(=O)NC(C(=O)N1CCCC1C(=O)OC)C(C)CC (stereo not given) [CA-074 methyl ester (CA-074 Me)] | 76.9% and 62.3% | 70.2% | 66% | 90.1% | 18.2% | 11.8% | 25.6% | 24.1%
32 | CN(C)CCC[C@@]1(c2ccc(F)cc2)OCc2cc(C#N)ccc21 [Escitalopram Oxalate] | 87.5% and 88.8% | 92.8% | 85.4% | 91.1% | 89.4% | 93.7% | 89.2% | 88.4%
33 | CCN=C1N[C@@H]2[C@@H](O)[C@H](O)[C@@H](CO)O[C@@H]2S1 [Thiamet G] | 99.9% and 104% | 101% | 103% | 106% | 92.8% | 99.8% | 101% | 107%
34 | CCCC(CCC)C(=O)O [Valproic acid sodium salt (Sodium valproate)] | 95% and 89.8% | 102% | 84.2% | 91.5% | 93.2% | 93.7% | 89.8% | 95.9%
35 | CC1(C)[C@@H](O[C@H]2O[C@H](C(=O)O)[C@@H](O)[C@H](O)[C@H]2O[C@@H]2O[C@H](C(=O)O)[C@@H](O)[C@H](O)[C@H]2O)CC[C@]2(C)[C@H]3C(=O)C=C4[C@@H]5C[C@@](C)(C(=O)O)CC[C@]5(C)CC[C@@]4(C)[C@]3(C)CC[C@@H]12 [Ammonium Glycyrrhizate] | 97.4% and 102% | 99.3% | 101% | 101% | 106% | 98.9% | 106% | 99%
36 | O=c1[nH]cc(F)c(=O)[nH]1 [Adrucil (Fluorouracil)] | 92.3% and 90% | 74.5% | 68.5% | 67.4% | 37.5% | 26.1% | 49.1% | 55.1%
37 | CSc1ccc(C(=O)/C=C/c2cc(C)c(OC(C)(C)C(=O)O)c(C)c2)cc1 [Elafibranor] | 91.2% and 99.2% | 88.1% | 91.3% | 91% | 34.2% | 30% | 61.7% | 57%
38 | COc1cc2nccc(Oc3ccc(NC(=O)c4cn(C(C)C)c(=O)n(-c5ccc(F)cc5)c4=O)cc3F)c2cc1OC | 30.1% and 27.1% | 48.2% | 102% | 102% | 27.7% | 43.7% | 70.4% | 80.4%
39 | Cc1n[nH]c2ncc(C(=O)N3CCC[C@H]3c3ccc(Cl)cc3)cc12 | 101% and 98.5% | 99.8% | 101% | 128% | 88.8% | 105% | 91.4% | 92.8%
40 | CC#CC(=O)Nc1ccc2ncnc(Nc3cccc(Br)c3)c2c1 | 7.91% and 17.6% | 20.9% | 34.7% | 35.5% | 0.84% | 1.92% | 1.61% | 6.95%
